# Data as given in PubChem BioAssay (Tox21).
# Records with an inconclusive call do not appear. A call without a number means that no potency is given here. Values without a mark were called inactive. The source made the active and inactive calls. The call rests on the fitted dose curve.
# Target: Beta-2 adrenergic receptor (Homo sapiens) (UniProt P07550)
# Assay: Adrenergic beta2 receptor (ADRB2) small molecule agonists, cell-based qHTS assay (AID 1963593);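 further: CHO cells stably overexpressing human ADRB2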
# Procedure, shortened: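 CHO cells stably over-expressing ADRB2 were plated overnight at 37C, then dosed with compounds plus a stimulation mix containing 100uM IBMX and 25uM Ro-20-1724 for 0.5hr at room temperature. cAMP was measured by HTRF competition, 1hr.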
# Beta-2 adrenergic receptor (Homo sapiens), sequence (P07550 whole entry, looked up): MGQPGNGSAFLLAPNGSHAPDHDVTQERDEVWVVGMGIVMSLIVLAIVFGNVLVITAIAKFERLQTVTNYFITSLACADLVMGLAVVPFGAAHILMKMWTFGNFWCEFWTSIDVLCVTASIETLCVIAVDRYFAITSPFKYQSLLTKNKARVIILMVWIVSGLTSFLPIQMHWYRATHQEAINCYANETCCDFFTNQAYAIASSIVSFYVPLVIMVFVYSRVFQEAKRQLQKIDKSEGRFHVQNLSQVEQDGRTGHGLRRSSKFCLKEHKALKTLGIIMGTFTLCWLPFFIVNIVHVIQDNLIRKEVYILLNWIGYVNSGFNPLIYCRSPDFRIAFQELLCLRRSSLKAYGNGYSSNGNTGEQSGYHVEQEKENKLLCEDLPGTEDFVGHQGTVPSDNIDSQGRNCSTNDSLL
Compound,Potency,activation
CC1(C)CO[C@@H](CC(=O)O)CN1,inactive,–
CC(C)(C)CC(C)(C)c1ccc(O)c(-n2nc3ccccc3n2)c1,inactive,–
O=S(=O)(O)c1cccc(S(=O)(=O)O)c1,inactive,–
CCSC(=O)N(CC)CC,inactive,–
CC(C=O)c1ccccc1 (stereo unspecified),inactive,–
CCCCCCCC(=O)OCCCCCC,inactive,–
CCCCOC(O)CC (stereo unspecified),inactive,–
O=C(OCCOCCO)c1ccccc1Nc1cccc(C(F)(F)F)c1,inactive,–
CCOc1ccccc1C(N)=O,inactive,–
COc1cccc(OC)c1C(=O)O,inactive,–
C=CC(C)(O)CC/C=C(\C)CC (stereo unspecified),inactive,–
O=C(O)c1cc(=O)c2ccccc2o1,inactive,–
CC1CC(O)CC(C)(C)C1 (stereo unspecified),inactive,–
COc1cc(C=O)ccc1OC(=O)C(C)C,inactive,–
c1ccc(CNCc2ccccc2)cc1,inactive,–
CC(=O)N[C@@H](CC(C)C)C(=O)O,inactive,–
Nc1ccc(N=Nc2ccccc2)c(N)n1,inactive,–
O=Cc1cc2ccccc2o1,inactive,–
O=C(O)c1cc(C(=O)O)cc([N+](=O)[O-])c1,inactive,–
C=CCS(=O)(=O)O,inactive,–
COC(/C=C(\C)CCC=C(C)C)OC,inactive,–
CCOC(=O)CC(C(C)=O)C(C)=O,inactive,–
O=S(=O)(O)CC(O)CCl (stereo unspecified),inactive,–
N#CCN(CC#N)CCN(CC#N)CC#N,inactive,–
CCCc1ccccc1,inactive,–
CC(C)C(=O)Nc1cccc(C2CN3CCSC3=N2)c1 (stereo unspecified),inactive,–

Compound,Potency,activation
Cc1ccc(-c2ccccc2C#N)cc1,inactive,–
CCC(C)(O)CCC=C(C)C (stereo unspecified),inactive,–
CCc1occc(=O)c1O,inactive,–
Cc1ccc(C)cc1,inactive,–
CCCCOC(=O)[C@H](C)O,inactive,–
COC(c1ccccc1)(c1ccccc1)[C@H](Oc1nc(C)cc(C)n1)C(=O)O,inactive,–
CCCCCCCCO[C@@H]1O[C@H](CO)[C@@H](O)[C@H](O)[C@H]1O,inactive,–
COC(=O)/C=C(/C)N,inactive,–
CCCCCCCCCCCCCCCCBr,–,-6.98% [at 19 µM]
CCCOC(C)=O,inactive,–
O=C(O)c1cc(=O)[nH]c(=O)[nH]1,inactive,–
CCCC(=O)OCC(COC(=O)CCC)OC(=O)CCC,inactive,–
C[Si](C)=O,–,7.37% [at 8.39 µM]
N#CC1(c2ccc(F)cc2)CCC(=O)CC1,inactive,–
O=C(O)CONC(=O)c1ccccc1,inactive,–
C=C(C)C(=O)OCCC(C)OC(=O)C(=C)C (stereo unspecified),inactive,–
Clc1nc(Cl)c(Cl)c(Cl)c1Cl,inactive,–
O=c1[nH]c2cc(C(F)(F)F)c(N3CCOCC3)cc2n(CP(=O)(O)O)c1=O,inactive,–
CCC(C)(Oc1ccc(C2(c3ccc(OC(C)(CC)C(=O)O)cc3)CCCCC2)cc1)C(=O)O (stereo unspecified),inactive,–
C=CCCCCCCCC,inactive,–
CCOC(C)(C)C,inactive,–
CC(=O)S[C@H](C(=O)N[C@H]1Cc2ccccc2[C@H]2CCC[C@@H](C(=O)O)N2C1=O)C(C)C,inactive,–
c1ccc2c(c1)CCc1ccccc1N2,inactive,–
ClC/C=C\CCl,inactive,–
CNCCS(=O)(=O)O,inactive,–
CCCCOCCOCCOCCCC,inactive,–

Compound,Potency,activation
CCCc1ccc(O)cc1,inactive,–
NCCNCCO,inactive,–
Cc1ccccc1C(=O)N1CC/C(=N\OS(=O)(=O)O)c2ccc(Cl)cc21,inactive,–
C=CCCC=C,inactive,–
CCOC(=O)c1c(C)n(C)c2ccc(O)cc12,inactive,–
Cc1ccc2ccccc2c1[N+](=O)[O-],inactive,–
Cc1cncc(C)c1,inactive,–
c1ccsc1,inactive,–
CCOC(=O)c1ccc(C)cc1,inactive,–
CC(C)(C)C(=O)OCOC(=O)C1N2C(=O)CC2S(=O)(=O)C1(C)C (stereo unspecified),inactive,–
CC(C)(CO)[C@@H](O)C(=O)NCCC(=O)O,inactive,–
Nc1nnnn1-c1ccccc1,inactive,–
CCOC(=O)c1cccc(N)c1,inactive,–
CC1=CCC(O)(C(C)C)CC1 (stereo unspecified),inactive,–
CCCCCCCCCCCCCCCCCCOCC(O)CO (stereo unspecified),inactive,–
CCCCCCCCc1ccc(Nc2ccc(CCCCCCCC)cc2)cc1,inactive,–
C1CCSC1,inactive,–
CCO[Si](C)(OCC)OCC,inactive,–
CC(C)=CCCC(C)CC=O (stereo unspecified),inactive,–
C=C(C)C(=O)OCCNC(C)(C)C,inactive,–
CCOC(=O)[C@H](CCc1ccccc1)N[C@@H](C)C(=O)N1Cc2ccccc2C[C@H]1C(=O)O,inactive,–
COC(=O)c1cc(Cl)ccc1NS(=O)(=O)C(F)(F)F,inactive,–
COC(=O)Nc1ccc(Cl)c(Cl)c1,inactive,–
CCOC(=S)SSC(=S)OCC,inactive,–
